Measured values published in ChEMBL document CHEMBL1201862, “PubChem BioAssay data set” (2004).
The whole screen tested about 56,000 sequences, of which about 2,900 (5.2%) were called active. Cut-off read from the data, not from the text of the source: active = GI50 up to about 1.1 µM and inactive = higher. Not all results are given here. Measured potencies and affinities stand elsewhere.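 Tested at 5 concentrations; 48 h exposure; 96-well plates; endpoints linearly interpolated, else capped at highest concentration. Here, GI50 denotes the concentration required for 50% inhibition of growth.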

Each substance was assayed on SK-OV-3 (assay: NCI tumour cell line growth inhibition, 48 h).
For “[Bis(aminomethyl)tetramethylenesilane]tetrachloropaltinum(IV), CHEMBL2146189”, the GI50 was 6.97 µM. “cis-Bis[[(trimethylsilyl)methyl]amino]tetrachloroplatinum(IV), CHEMBL2146191” was tested, and the GI50 was 17.6 µM. Work on “[Bis(aminomethyl)ethylmethylsilane]tetrachloroplatinum(IV), CHEMBL2146192” yielded a GI50 of 13.1 µM. With CISPLATIN, CHEMBL11359 the GI50 was 5.35 µM. “[Bis(aminomethyl)dimethylsilane]dichloroplatinum (II), CHEMBL2146201” was tested, and the GI50 was > 100 µM. Work on “mu-(1,7-nanodiamine-N,N')bis-(cis-aminedichloroplatimum (II)), CHEMBL2146215” yielded a GI50 of 64.9 µM. With “[Bis(aminomethyl)pentamethylenesilane]tetrachloropaltinum(IV), CHEMBL2146204” the GI50 was 4.5 µM. For “[Bis(aminomethyl)dimethylsilane]tetrachloroplatinum(IV), CHEMBL2146190”, the GI50 was 12.8 µM. In the case of “[Bis(aminomethyl)pentamethylenesilane]dichloropaltinum(II), CHEMBL2146202”, the GI50 is reported as 5.12 µM. “[Bis(aminomethyl)diethylsilane]tetrachloroplatinum(IV), CHEMBL2146203” showed a GI50 of 1.69 µM. With “[Bis(aminomethyl)tetramethylenesilane]dichloropaltinum(II), CHEMBL2146205” the GI50 was 26.2 µM.
